Rab9 prom act = activates the Rab9 promoter. Huh7 Rab9 promoter-luciferase reporter, luminescence, 24 h. Potency, µM (series often up to 9.22 µM), inactives show at the top dose activation, negative = inhibition, hits mostly activators. 2.8% of 320,000 active. AID 485297; also: % of control where 0% means no effect; nearly all actives have a fitted effect of over 60% in size
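Cells were plated at 1500 per well in reduced-serum medium with 10% FBS and left 2 h. Compound in DMSO was then added for 24 h at 37 °C. Reporter signal was read by luminescence after 10 min with luciferase detection reagent.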
FLuc counter = firefly luciferase modulation, counter-screen for miR-21 project. purified FLuc, Km substrates, luminescence inhibition. AID 588342. 6.9% of 360,000 active. Potency, µM (titrated, usually from 57.5 µM), for the others: top-dose activity change, negative = inhibition, hits mostly inhibitors. P08659;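 also: plate controls were vehicle for no effect and reference inhibitor for full effect; nearly all actives have a fitted effect of over 55% in size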
Target sequence (P08659 whole entry, looked up): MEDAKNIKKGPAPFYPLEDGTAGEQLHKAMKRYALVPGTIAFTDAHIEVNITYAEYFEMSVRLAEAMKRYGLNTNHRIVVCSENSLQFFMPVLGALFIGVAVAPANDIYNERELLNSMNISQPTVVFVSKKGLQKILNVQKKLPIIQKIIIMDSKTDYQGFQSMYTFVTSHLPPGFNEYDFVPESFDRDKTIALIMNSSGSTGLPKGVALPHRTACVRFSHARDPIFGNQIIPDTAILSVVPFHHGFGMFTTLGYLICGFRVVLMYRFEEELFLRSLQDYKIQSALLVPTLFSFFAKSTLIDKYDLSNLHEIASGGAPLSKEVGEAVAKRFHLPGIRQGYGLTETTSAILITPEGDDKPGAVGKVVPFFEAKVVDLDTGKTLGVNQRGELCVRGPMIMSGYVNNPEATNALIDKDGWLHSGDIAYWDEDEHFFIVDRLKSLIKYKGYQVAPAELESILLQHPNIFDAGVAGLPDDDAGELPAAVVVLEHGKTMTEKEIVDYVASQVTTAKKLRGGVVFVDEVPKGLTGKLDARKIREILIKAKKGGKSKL
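Purified P. pyralis luciferase, 10 nM final, with Km-level 10 uM D-luciferin and 10 uM ATP in 50 mM Tris acetate pH 7.5, 10 mM Mg acetate, 0.01% Tween-20, 0.05% BSA; 6-point qHTS titration about 60 µM downward; luminescence read.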
KinaseGlo FLuc = blocks Kinase-Glo luciferase, a counter-screen artifact; Potency, µM (titrated, usually from 38.3 µM), for the others: top-dose activity change, negative = inhibition, actives largely listed as inhibitors; Q27757; 0.28% of 200,000 active; Kinase-Glo luciferase, ATP luminescence, 8 min; also: % is scaled to controls: 0 for no effect and ±100 for the full control effect; nearly all actives have a fitted effect of over 60% in size
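Light output from Kinase-Glo luciferase with luciferin and 10 uM ATP in 50 mM imidazole pH 7.2, KCl, MgCl2, Tween 20, BSA; compound pin-delivered, 8-min ambient incubation, then luminescence read.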
SMN2 splice enh = SMN2 splice variant enhancement | HEK293 SMN2-luciferase splicing reporter, luminescence, 30-36 h | Potency, µM (highest dose often 46.1 µM), for the others: top-dose activity change, positive = activation, actives largely listed as activators | 2.8% of 210,000 active | AID 1458; also: % of control where 0% means no effect; nearly all actives have a fitted effect of over 55% in size
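qHTS luciferase splicing reporter: luminescence rises when SMN2 exon 7 is included in transfected HEK293 cells. Compound exposure lasted 30-36 h at 37C, with 4.5 mM final sodium butyrate as control, followed by a ONE-Glo read.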
NPC1 promoter act = activates the NPC1 promoter; Huh7 NPC1 promoter luciferase reporter, 24 h; Potency, µM (highest dose often 9.22 µM), for inactives: at the top dose activation, hits mostly activators; 2.4% of 320,000 active; AID 485313; also: % of control where 0% means no effect; nearly all actives have a fitted effect of over 60% in size
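Luminescence read-out of NPC1 promoter-driven luciferase in stably transfected Huh7 cells; compounds delivered in DMSO and left 24 h at 37C, 5% CO2, qHTS titration format.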
ELG1 genotox = genotoxicity induction in ELG1-luciferase HEK293T cells. 1.3% of 330,000 active. Potency, µM (series often up to 46 µM), for inactives: at the top dose activity change, positive = activation, usual class: activators. AID 504466. HEK293T ELG1-luciferase reporter, luminescence, 16 h; also: % of control where 0% means no effect; nearly all actives have a fitted effect of over 60% in size
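Reporter readout depends on ELG1 protein level, which increases with genetic stress. After 16 hr compound exposure at 37 °C, luciferase activity was quantified using ONE-Glo.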
* hit, by the source's call; ? = inconclusive; nt = not tested or not shown; [ ] = dose if it differs, or a comment. Shown are actives, neighbours in structure and some others; about 7.3% of the full set was active somewhere. Calls follow the shape of the dose curve; as a rule, active = well fitted curve in the direction sought with a large enough effect; inconclusive = small, poorly fitted or top-dose-only effect, or another doubt; inactive = no such curve, though single readings can be large; an effect the other way counts as inactive or inconclusive. Potency is read from the fitted curve at half-maximal effect.

SMILES | Rab9 prom act | FLuc counter | KinaseGlo FLuc | SMN2 splice enh | NPC1 promoter act | ELG1 genotox
COc1ccc(-c2cccc(C(=O)Nc3cccc(C(=O)O)c3)c2)cc1 | 3.16µM* | 12µM* | -1.9% | 14.1µM* | 3.16µM* | ?
CCOC(=O)c1cc(-c2ccccc2)n(CCC(=O)Nc2ccc(Cl)c(C(F)(F)F)c2)c1C | nt | 0.0% | nt | nt | nt | nt
CCOC(=O)c1c(C)nc(C)c(C(=O)OCC)c1-c1ccc(OC)cc1 | -0.5% | 2.2% | 8.8% | 0.8% | 1.9% | -4.8%
O=C(COc1ccccc1)Nc1ncn[nH]1 | 11.0% | -13.1% | nt | nt | 13.0% | 7.8%
CCCOc1ccc(C2C(=O)N(C3CCCCCC3)CC(=O)N2CCCOCC)cc1OC (centres undefined) | nt | -2.3% | nt | nt | nt | nt
Cc1ccc(O)c(NC(=O)c2onc(C)c2Cl)c1 | -5.9% | 16.9µM* | nt | nt | 18.1% | ?
COC(=O)c1sccc1S(=O)(=O)N(CC(=O)NCc1ccc(F)cc1)c1ccc(C)c(C)c1 | nt | -1.7% | nt | nt | nt | nt
O=C(COC(=O)c1ccc(Cl)nc1)Nc1ccc2c(c1)CCC2 | nt | nt | nt | nt | nt | 0.3%
COc1cc(CN(C(=O)COc2ccccc2)c2ccccn2)cc(OC)c1OC | nt | -10.1% | nt | nt | nt | nt
COc1ccc(-c2nc3cnc(N4CCN(C)CC4)nc3n(CCC#N)c2=O)cc1 | nt | nt | 1.6% | -6.0% | nt | nt
CCOc1ccc(CCNC(=O)c2cc3c(s2)-c2ccccc2OC3)cc1OCC | nt | -6.9% | nt | -26.1% | nt | nt
COc1ccc(Br)cc1CN1C(=O)c2ccccc2C1C(=O)NC1CCCCCC1 (centres undefined) | nt | -2.1% | nt | -0.1% | nt | nt
CCN(CC)c1ccc(O)c(C=Nc2ccc(C)c(C)c2)c1 | ? | 3.38µM* | 0.9% | 4.7% | 26.1% | ?
CC(NC(=O)c1cc(COc2c(F)cccc2F)on1)c1cnn(-c2ccccc2)c1 (centres undefined) | ? | 16.9µM* | -0.3% | nt | 23.4% | 18.2%
CCCSC1=N/C(=C\C=C\c2ccco2)C(=O)S1 | 0.5% | 10.7µM* | 5.4% | -6.1% | -2.0% | -0.2%
Cc1ccsc1/C=N/NC(=O)c1ccc2nc[nH]c2c1 | ? | ? | -4.7% | 21.1% | 22.8% | 8.9%
COc1cc(NC(=O)c2cnc(N)o2)cc(C(=O)Nc2cccc(C(F)(F)F)c2)c1 | -5.8% | 21.3µM* | nt | nt | -2.8% | -13.1%
C=Cc1ccc(COc2ccc3oc(-c4ccccc4)c(C(=O)OCC)c3c2)cc1 | nt | -1.7% | nt | -7.8% | nt | nt
Nc1ccc(Cc2nc3cc4ccccc4cc3[nH]2)cc1 | ? | 19µM* | -4.4% | 12.6µM* | ? | 14.0%
Cc1ccc(N2CCN(C(=O)C3CCN(c4ncnc5c4nc4n5CCCCC4)CC3)CC2)c(C)c1 | nt | 0.9% | nt | nt | nt | nt
N/C(=N\OC(=O)c1cc(-c2ccccc2)nc2ccccc12)c1ccccn1 | 13.9% | 9.53µM* | -3.6% | nt | 9.5% | -7.5%
O=C(O)c1ccc(CNCc2ccc(Cl)cc2)s1 | nt | -9.2% | nt | -2.0% | nt | nt
Cc1ccccc1C(=O)N1CCc2cc(-c3nc(NC(=O)Cc4ccc5c(c4)OCO5)sc3C)ccc21 | -19.9% | 1.7% | 0.0% | -64.4% | -23.2% | -0.4%
CCOc1ccc(CCNC(=O)c2c(C)oc3ncn(CC(C)C)c(=O)c23)cc1 | nt | -3.7% | nt | nt | nt | nt
O=C(c1cc2cc(Br)ccc2o1)N1CCCC1 | ? | ? | 0.3% | 26.4% | ? | ?
SMILES | Rab9 prom act | FLuc counter | KinaseGlo FLuc | SMN2 splice enh | NPC1 promoter act | ELG1 genotox
CCn1nnc2cc(C(=O)Nc3cc(C)ccc3C)ccc21 | nt | 6.9% | nt | nt | nt | nt
CCC(C)C(=O)O[C@H]1C[C@@H](C)C=C2C=C[C@H](C)[C@H](CC[C@@H]3C[C@@H](O)CC(=O)O3)C21 (some centres undefined) | nt | nt | 0.9% | nt | nt | nt
CCc1cc(C(=O)O)c(NC(=O)c2cc(OC)c(OC)c(OC)c2)s1 | -1.1% | 8.49µM* | 2.2% | -32.5% | -1.4% | ?
CCOc1ccc(NC2=C(OC)C(=O)c3ccccc3C2=O)cc1 | 3.1% | 16.9µM* | -13.3% | -25.7% | 15.1% | 0.2%
Cn1c(-c2ccccc2)cc2onc(-c3ccccc3)c2c1=O | 39.8µM* | 0.169µM* | nt | nt | 0.0794µM* | ?
CCOC(=O)Cc1csc(NC(=O)c2cc(C)c(C)s2)n1 | 23.3% | 8.49µM* | nt | nt | ? | 0.4%
CC(N)=NCCCC(N)C(=O)O (centres undefined) | nt | nt | -0.3% | 19.2% | nt | nt
Cc1ccc2nc(-c3ccc(N)cc3)sc2c1 | 0.224µM* | 0.107µM* | nt | nt | 0.316µM* | ?
NC(N)=Nc1nc(CCN2C(=O)c3ccccc3C2=O)cs1 | 0.4% | -9.9% | -4.7% | 31.6µM* | -3.3% | 3.9%
Cc1ccccc1OCCN1C(=O)c2ccccc2C1=O | ? | 19µM* | 0.2% | 10.4% | ? | ?
COc1cccc(NC(=O)CCc2c(C)nc3c4cccnc4nn3c2C)c1 | nt | 4.0% | nt | -32.0% | nt | nt
Cc1ccc(NC(=O)Nc2ccc3c(c2)CCC3)cc1 | 2µM* | ? | nt | nt | 2µM* | ?
O=C(NCc1ccccc1)c1ccc(CSc2ccccc2)o1 | -7.1% | ? | 0.1% | -11.3% | -1.2% | -4.2%
CN1C(=CC=C2C=C(I)C(=O)C(I)=C2)C(C)(C)c2ccccc21 | -20.4% | 21.3µM* | nt | nt | -3.3% | -4.8%
Nc1sccc1C(=O)c1ccc(Cl)cc1 | ? | ? | -3.2% | 27.6% | 28.0% | 11.2µM*
COc1cc2oc3ccccc3c(=O)c2cc1OC | 5.3% | ? | nt | nt | ? | ?
COc1ccc(-c2cccc(NC(=O)c3ccc4c(c3)OCO4)c2)nn1 | -7.8% | 15.1µM* | nt | nt | 3.2% | -16.9%
CC(C)n1cnc2cc(NCc3ccccc3O)ccc21 | ? | 21.3µM* | nt | nt | 19.0% | 15.0%
O=C(O)CCC(=O)Nc1cccc(-c2nnc(-c3ccccc3)o2)c1 | -2.4% | 21.3µM* | nt | nt | 2.8% | 11.0%
Cc1cc(NC(=O)c2oc3ccccc3c2C)ccc1-n1cnnn1 | 4.3% | 4.78µM* | -0.6% | -10.4% | 19.5% | -1.7%
CC(C)Oc1ccc(C(=O)NC2=NCCS2)cc1 | 0.447µM* | 6.01µM* | -4.7% | 2.51µM* | 0.708µM* | ?
COc1cc2c(C#N)c(N3CCN(C)CC3)nc(N)c2c(N)n1 | 7.8% | ? | 0.9% | 13.0% | -3.6% | ?
O=C1c2ccccc2NC(c2cccc([N+](=O)[O-])c2)N1CCc1ccccc1 (centres undefined) | ? | 19µM* | nt | nt | ? | 10.7%
